# Potency and affinity values are given separately. Results filed as inconclusive are left out. The source made the active and inactive calls.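 How the source made its calls: active means signal loss with fitted half-maximal concentration at or below twice the top valid tested dose in every test run; inconclusive means runs disagree, flat 30 to 70% signal loss, or poor fit; inactive means all runs flat, opposite direction, or potency beyond limit.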
# Assay: HEK293T cytotoxicity, dose response, cytotoxicity control for miR-122 modulator project, cell-based, inhibitor set, cherry-pick, set 2 (AID 720697);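 further: 0% = median of neutral control wells and -100% = MG132 positive control wells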
# Details: HEK293T viability, CellTiter-Glo luminescence, 48 h; series mostly up to 26 µM; activity change, negative = cytotoxicity: at the top concentration
row,Compound,"activity change, negative = cytotoxicity"
1,CC(=O)N1[C@H](CN(C)S(=O)(=O)c2ccccc2)[C@H](c2ccccc2)[C@@H]1CO,127% (inactive)
2,O=c1c2c3c(sc2nc2n1CCC2)CCCC3,30.6% (inactive)
3,CNC(=O)C[C@@H]1CC[C@@H]2[C@@H](COc3ccc(NC(=O)c4ccccc4F)cc3C(=O)N2C)O1,102% [at 23.5 µM] (inactive)
4,C[C@@H]1CN([C@H](C)CO)S(=O)(=O)c2ccc(C#CC3(O)CCCC3)cc2O[C@@H]1CN(C)C(=O)c1cccnc1,196% (inactive)
5,COc1cccc(CNC(=O)C[C@H]2CC[C@@H]3[C@@H](COc4ccc(NC(C)=O)cc4C(=O)N3C)O2)c1,-12.8% (inactive)
6,COc1cccc(-c2ccc3c(c2)O[C@H](CN(C)C(=O)C2CCOCC2)[C@H](C)CN([C@H](C)CO)S3(=O)=O)c1,-9.57% (inactive)
7,COc1ccc(S(=O)(=O)Nc2cccc3c2O[C@H](CN(C)CC2CCCCC2)[C@@H](C)CN([C@H](C)CO)C3=O)cc1,94.8% (inactive)
8,C/C=C/c1ccc2c(c1)O[C@@H](CN(C)CC1CCCC1)[C@H](C)CN([C@@H](C)CO)S2(=O)=O,109% (inactive)
9,CC(C)c1ccc(NC(=O)C[C@H]2CC[C@H]3[C@@H](COc4ccc(NC(=O)Nc5ccc(F)c(F)c5)cc4C(=O)N3C)O2)cc1,-6.32% (inactive)
10,COc1cc(N)c(Cl)cc1NC(=O)c1ccccc1,140% (inactive)
11,Fc1ccccc1-c1nc(-c2ccncc2)no1,-1.62% [at 6 µM] (inactive)
12,CN(C)CCCNC(=O)C[C@@H]1CC[C@@H]2[C@@H](COc3ccc(NC(=O)NC4CCCC4)cc3C(=O)N2C)O1,65.9% [at 23.5 µM] (inactive)
13,CCNC(=O)C[C@@H]1CC[C@H]2[C@H](COc3ccc(NC(=O)c4ccccc4)cc3C(=O)N2C)O1,92.7% (inactive)
14,Cc1ccc(S(=O)(=O)Nc2ccc3c(c2)C(=O)N(C)[C@@H]2CC[C@@H](CC(=O)NCCc4ccncc4)O[C@@H]2CO3)cc1,45.1% (inactive)
15,COCCNC(=O)C[C@H]1CC[C@@H]2[C@@H](COc3ccc(NS(=O)(=O)c4ccc(Cl)cc4)cc3C(=O)N2C)O1,-6.55% (inactive)
16,CC(C)C#Cc1ccc2c(c1)O[C@H](CN(C)C(=O)c1ccncc1)[C@H](C)CN([C@H](C)CO)S2(=O)=O,10.8% (inactive)
17,CO[C@H]1CN(C)C(=O)c2cc(NC(C)=O)ccc2OC[C@@H](C)N(C(=O)c2ccccn2)C[C@H]1C,-42.3% (inactive)
18,COC(=O)C[C@H]1CC[C@H]2[C@H](COc3ccc(NC(=O)NC(C)C)cc3C(=O)N2C)O1,52% (inactive)
19,NS(=O)(=O)c1ccc(Nc2nc(-c3cccnc3)cs2)cc1,34% [at 6 µM] (inactive)
20,C[C@@H]1CN([C@@H](C)CO)S(=O)(=O)c2ccc(C#Cc3ccncc3)cc2O[C@@H]1CN(C)C(=O)C1CCOCC1,123% (inactive)

row,Compound,"activity change, negative = cytotoxicity"
1,COc1ccc(S(=O)(=O)Nc2cc(C)cc(C)n2)c2ccccc12,17.9% (inactive)
2,COCC(=O)N(C)C[C@H]1[C@H](c2ccccc2)[C@@H](CO)N1C(=O)NC(C)C,101% (inactive)
3,O=C(Nc1ccccc1N1CCN(C(=O)c2ccc(Cl)cc2)CC1)c1cccnc1,85.2% (inactive)
4,CN1C(=O)c2cc(NC(=O)c3cc(F)cc(F)c3)ccc2OC[C@@H]2O[C@@H](CC(=O)O)CC[C@@H]21,-20.5% (inactive)
5,C/C=C/c1ccc([C@@H]2[C@H](CO)N(Cc3ccccn3)[C@H]2CNC(=O)CC)cc1,82.8% (inactive)
6,COc1ccccc1NC(=O)N1CCCCN2[C@H](CO)[C@H](c3ccc(C#CC4CCCC4)cc3)[C@H]2C1,91.3% (inactive)
7,CCC(=O)N1[C@H](CO)[C@@H](c2ccccc2)[C@@H]1CN(CC)C(=O)c1cccc(F)c1,83.6% (inactive)
8,O=C(NCCCN1CCCC1)c1ccc(CSCc2cccc(Cl)c2)o1,69.1% (inactive)
9,COCC(=O)N(C[C@@H]1[C@@H](c2ccccc2)[C@H](CO)N1C(=O)NC(C)C)C(C)C,64.9% (inactive)
10,O=C(CNCCC1=CCCCC1)Nc1ccccc1N1CCCCCC1,-14.3% (inactive)
11,CNC[C@H]1Oc2cc(C#CC3CCCC3)ccc2S(=O)(=O)N([C@H](C)CO)C[C@H]1C,31.7% (inactive)
12,CCCC(=O)Nc1ccc2c(c1)C(=O)N(C)[C@H]1CC[C@@H](CC(=O)NCCN3CCCCC3)O[C@H]1CO2,43.1% [at 23.5 µM] (inactive)
13,CN(C[C@H]1N[C@@H](CO)[C@@H]1c1ccc(C2=CCCC2)cc1)C(=O)c1ccc(F)cc1,110% [at 23.5 µM] (inactive)
14,OC[C@H]1[C@@H](c2ccccc2)[C@H](CNCC2CCC2)N1CC1CC1,144% (inactive)
15,C/C=C/c1ccc([C@H]2[C@@H](CO)N(Cc3ccccn3)[C@@H]2CNC(=O)CC)cc1,-24.5% [at 23.5 µM] (inactive)
16,CCCC(=O)Nc1ccc2c(c1)C(=O)N(C)[C@@H]1CC[C@H](CC(=O)NCCN3CCCCC3)O[C@H]1CO2,-14.8% (inactive)
17,C[C@@H]1CN([C@H](C)CO)S(=O)(=O)c2ccc(C#Cc3ccccc3F)cc2O[C@@H]1CN(C)C(=O)Cc1ccncc1,20% (inactive)
18,Cc1cc(C(=O)Nc2ccc3c(c2)C(=O)N(C)[C@H]2CC[C@H](CC(=O)N[C@H](C)c4ccccc4)O[C@H]2CO3)no1,37.3% (inactive)
19,CCCNC(=O)C[C@H]1CC[C@@H]2[C@@H](COc3ccc(NC(=O)c4ccc5c(c4)OCO5)cc3C(=O)N2C)O1,139% [at 23.5 µM] (inactive)

# Reference: PubChem BioAssay AID720697 (Broad Institute, 2013)
